This is an account of results in PubChem BioAssay (NCATS).

The structures appear in SMILES notation. Results filed as inconclusive are left out. Activity calls are given as the source filed them. Calls come from the whole dose curve; as a rule, active = well fitted inhibition curve with a large enough effect; inconclusive = small, poorly fitted or top-dose-only effect, or effect the other way; inactive = flat fitted curve, though single readings scatter.
% is set by controls: 0 for no effect and ±100 for the full control effect.

For this test, the target named is ATP-dependent 6-phosphofructokinase (Trypanosoma brucei brucei) (UniProt O15648). Kind of test: qHTS Assay to Find Inhibitors of T. brucei phosphofructokinase: hit validation (AID 492961). The following applies: T. brucei PFK, ADP-Glo luminescence; series mostly up to 51.4 µM; activity change, negative = inhibition: at the top concentration. In short, it runs like this: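 Luminescence from ADP-Glo reports ADP generated as T. brucei PFK (1.25 nM) phosphorylates 0.5 mM fructose-6-phosphate using 0.1 mM ATP. Reactions ran 45 min at room temperature, pH 8.0.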
Sequence of ATP-dependent 6-phosphofructokinase (Trypanosoma brucei brucei) (O15648 whole entry, looked up): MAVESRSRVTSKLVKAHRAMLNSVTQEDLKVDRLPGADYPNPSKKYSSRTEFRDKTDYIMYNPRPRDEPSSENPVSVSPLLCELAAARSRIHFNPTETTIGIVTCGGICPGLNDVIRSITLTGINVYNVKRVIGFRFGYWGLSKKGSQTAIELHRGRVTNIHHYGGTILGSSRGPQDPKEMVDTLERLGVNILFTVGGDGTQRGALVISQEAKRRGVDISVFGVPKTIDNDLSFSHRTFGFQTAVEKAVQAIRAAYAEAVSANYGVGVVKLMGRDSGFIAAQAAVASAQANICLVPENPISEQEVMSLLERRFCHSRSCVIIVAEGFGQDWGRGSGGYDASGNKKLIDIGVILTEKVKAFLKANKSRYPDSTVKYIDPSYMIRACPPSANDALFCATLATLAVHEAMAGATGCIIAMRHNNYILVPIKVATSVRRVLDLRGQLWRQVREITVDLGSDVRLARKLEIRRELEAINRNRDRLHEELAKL
Regarding `Cc1ccc(C(=O)C(C)CN2CCCCC2)cc1` (stereo not given), the “activity change, negative = inhibition” value is -4.71% (inactive).

In the case of `CC/C(=C(/CC)c1ccc(O)cc1)c1ccc(O)cc1`, the “activity change, negative = inhibition” value is 1.11% (inactive).

With `CN1CCC[C@@H]1c1cccnc1`, the “activity change, negative = inhibition” value was -0.815% (inactive).

`CN=C(NC#N)NCCSCc1csc(N=C(N)N)n1`: the “activity change, negative = inhibition” value was 8.1% (inactive).

In the case of `Cc1ncc(CSSCc2cnc(C)c(O)c2CO)c(CO)c1O`, the “activity change, negative = inhibition” value is 8.22% (inactive).

Consider `CCCCOc1ccc(OCCCN2CCOCC2)cc1`, for which the “activity change, negative = inhibition” value was -5.33% [at 24.3 µM] (inactive).

`CC(O)(P(=O)(O)O)P(=O)(O)O`: the “activity change, negative = inhibition” value was -4.18% (inactive).

Take `CC(C)(C(=O)c1cccnc1)c1cccnc1`: the “activity change, negative = inhibition” value was -1.13% [at 24.3 µM] (inactive).

As for `CC(=O)N(O)CCCCCNC(=O)CCC(=O)N(O)CCCCCNC(=O)CCC(=O)N(O)CCCCCN`, the “activity change, negative = inhibition” value was -10.3% [at 24.3 µM] (inactive).

As to `C[C@@H](CN(C)C)CN1c2ccccc2Sc2ccccc21`, the “activity change, negative = inhibition” value is 2.42% [at 24.3 µM] (inactive).

`O=c1ccc2ccccc2o1`: the “activity change, negative = inhibition” value is -0.189% (inactive).

As to `C[C@@H]1C[C@H]2[C@@H]3CCC4=CC(=O)C=C[C@]4(C)[C@@]3(F)[C@@H](O)C[C@]2(C)[C@H]1C(=O)CO`, the “activity change, negative = inhibition” value is -1.63% (inactive).

As to `C[C@@H]1CN(CCCn2c3ccccc3c3ccccc32)C[C@H](C)N1`, the “activity change, negative = inhibition” value is 1.25% (inactive).

For the compound `CCCCOc1ccc(C(=O)CCN2CCCCC2)cc1`, the “activity change, negative = inhibition” value was 13.4% [at 24.3 µM] (inactive).

As to `CC(C)=CCC1C(=O)N(c2ccccc2)N(c2ccccc2)C1=O`, the “activity change, negative = inhibition” value was 12.4% (inactive).

With `CC[N+](CC)(CCNC(=O)C(=O)NCC[N+](CC)(CC)Cc1ccccc1Cl)Cc1ccccc1Cl`, the “activity change, negative = inhibition” value was -1.37% (inactive).

Regarding `COc1c2occc2c(OC)c2c(=O)cc(C)oc12`, the “activity change, negative = inhibition” value was 10.1% [at 24.3 µM] (inactive).

Turning to `NCCCC[C@H](N[C@@H](CCc1ccccc1)C(=O)O)C(=O)N1CCC[C@H]1C(=O)O`, the “activity change, negative = inhibition” value is 1.35% [at 24.3 µM] (inactive).

Take `CN1CCC(=C2c3ccccc3Sc3ccccc32)CC1`: the “activity change, negative = inhibition” value is -4.55% (inactive).

With `CCCCOc1cc(C(=O)NCCN(CC)CC)c2ccccc2n1`, the “activity change, negative = inhibition” value was 0.148% [at 24.3 µM] (inactive).

For the compound `CN(C(=O)CN(CCO)CC(=O)N(C)C(C)(C)Cc1ccccc1)C(C)(C)Cc1ccccc1`, the “activity change, negative = inhibition” value is 1.5% [at 24.3 µM] (inactive).

As for `C=CCc1ccc(O)c(OC)c1`, the “activity change, negative = inhibition” value was -0.595% (inactive).

Regarding `CN(C)/N=N/c1nc[nH]c1C(N)=O`, the “activity change, negative = inhibition” value was -7.95% (inactive).

In the case of `CCOc1ccc(NC(=O)CC(C)O)cc1` (stereo not given), the “activity change, negative = inhibition” value is 3.27% (inactive).

Take `NCCC(O)(P(=O)(O)O)P(=O)(O)O`: the “activity change, negative = inhibition” value is -4% (inactive).

As to `CN1CCN(C(c2ccccc2)c2ccccc2)CC1`, the “activity change, negative = inhibition” value was -2.11% [at 24.3 µM] (inactive).

`CN(C)CC/C=C1\c2ccccc2Sc2ccc(Cl)cc21`: the “activity change, negative = inhibition” value was 0.993% (inactive).

As to `O=C1[C@H]2CCCC[C@H]2C(=O)N1CCCCN1CCN(c2nsc3ccccc23)CC1`, the “activity change, negative = inhibition” value was 10.9% (inactive).

With `COc1c(C)c2c(c(O)c1C/C=C(\C)CCC(=O)O)C(=O)OC2`, the “activity change, negative = inhibition” value was 2.45% [at 24.3 µM] (inactive).

`COc1cc2c(cc1OC)C(C(C(=O)N(CCc1ccc(OC)c(OC)c1OC)CCc1ccc(OC)c(OC)c1OC)c1ccccc1)=NCC2` (stereo not given): the “activity change, negative = inhibition” value is -1% (inactive).

Turning to `CCN(CCCc1ccccc1)CCCc1ccccc1`, the “activity change, negative = inhibition” value was -5.16% [at 24.3 µM] (inactive).

For the compound `Cc1cccn2c(=O)c(-c3nnn[nH]3)cnc12`, the “activity change, negative = inhibition” value is -12.4% (inactive).

For the compound `CC(C)COC(=O)c1ccc(N)cc1`, the “activity change, negative = inhibition” value was -2.75% (inactive).

Consider `C[C@]12CCC(=O)C=C1CC[C@H]1[C@@H]3CC[C@](O)(C(=O)CO)[C@@]3(C)C[C@H](O)[C@@]12F`, for which the “activity change, negative = inhibition” value was -4.3% (inactive).

For the compound `CCOC(=O)n1ccn(C)c1=S`, the “activity change, negative = inhibition” value was 6.87% [at 24.3 µM] (inactive).

Regarding `Nc1ccc(C(=O)O)cc1`, the “activity change, negative = inhibition” value is 9.57% (inactive).

For `CCCCN1CCCC1C(=O)Nc1c(C)cc(C)cc1C` (stereo not given), the “activity change, negative = inhibition” value is 8.22% (inactive).

As to `O=C(O)CCCCC(=O)O`, the “activity change, negative = inhibition” value was -3.38% (inactive).

For `Cc1c(F)c(N2CCNC(C)C2)cc2c1c(=O)c(C(=O)O)cn2C1CC1` (stereo not given), the “activity change, negative = inhibition” value was 3.96% (inactive).

As for `CC(=O)c1ccc2c(c1)N(CCCN1CCC(CCO)CC1)c1ccccc1S2`, the “activity change, negative = inhibition” value is -3.37% [at 24.3 µM] (inactive).
